# Assay outcomes deposited in PubChem by National Center for Advancing Translational Sciences (NCATS).
# Sampled rows, rich in hits. Any-hit rate of the full collection: about 0.43%.
# aGlu spleen mod: qHTS Assay for Inhibitors and Activators of Human alpha-Glucosidase From Spleen Homogenate | Lysosomal alpha-glucosidase (Homo sapiens), P10253 | human spleen homogenate, 4-MU-alpha-glucoside fluorescence | Potency, µM (highest dose often 79.9 µM), inactives show at the highest dose activity change, negative = inhibition, actives largely listed as inhibitors | 0.006% of 240,000 active;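 further: potency means the concentration at half of the fitted maximal effect; 0% = enzyme with vehicle and -100% = no enzyme basal signal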
#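 AC50 values come from Hill-equation fits of concentration-response data, normalized to no-enzyme and full-activity controls. Enzyme source: 1 ug human spleen homogenate; 1 mM fluorogenic 4-MU glucoside, pH 5.0 citrate buffer, 37 C, 40 min.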
# GLA inh pH 4.5: qHTS Assay for Inhibitors of Human alpha-Galactosidase at pH 4.5; purified enzyme, 4-MU-alpha-Gal fluorescence, pH 4.5; Alpha-galactosidase A (Homo sapiens), P06280; 230,000 tested, under 10 active; activity change, negative = inhibition, % at 105 µM;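 further: 0% = full activity with enzyme and -100% = basal without enzyme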
# Target sequence (P06280 whole entry, looked up): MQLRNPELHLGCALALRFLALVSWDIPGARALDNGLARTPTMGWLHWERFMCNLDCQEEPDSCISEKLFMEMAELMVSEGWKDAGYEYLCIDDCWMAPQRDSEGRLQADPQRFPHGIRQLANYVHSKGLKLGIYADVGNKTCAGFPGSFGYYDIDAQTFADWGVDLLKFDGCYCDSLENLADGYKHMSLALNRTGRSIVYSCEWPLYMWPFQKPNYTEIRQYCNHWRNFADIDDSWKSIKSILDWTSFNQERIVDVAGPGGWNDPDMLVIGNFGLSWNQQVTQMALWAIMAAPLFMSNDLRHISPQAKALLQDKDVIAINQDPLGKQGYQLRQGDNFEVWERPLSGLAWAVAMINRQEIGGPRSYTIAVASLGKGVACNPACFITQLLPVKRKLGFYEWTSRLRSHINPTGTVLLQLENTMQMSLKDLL
# aGal spleen mod: qHTS Assay for Inhibitors and Activators of Human alpha-Galactosidase From Spleen Homogenate; Alpha-galactosidase A (Homo sapiens), P06280; human spleen homogenate, 4MU-alpha-Gal fluorescence, 40 min; Potency, µM (highest dose often 80 µM), inactives show top-dose activity change, negative = inhibition, usual class: inhibitors; 0.008% of 240,000 active;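 further: potency means the concentration at half of the fitted maximal effect; 0% = enzyme with vehicle and -100% = no enzyme basal signal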
#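 Human spleen homogenate (1 ug) as enzyme source, 4-methylumbelliferyl-alpha-D-galactopyranoside 1 mM final, citrate/phosphate pH 5.0 with 0.01% Tween-20. Compounds 40 min at 37C, NaOH/glycine stop; fluorescence Ex 365/Em 440, Hill-fit AC50.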
# N370S GC: qHTS Assay for Inhibitors and Activators of N370S glucocerebrosidase as a Potential Chaperone Treatment of Gaucher Disease; Potency, µM (titrated, usually from 59.4 µM), for inactives: top-dose activity change, negative = inhibition, usual class: inhibitors; AID 2101, 2009; 0.092% of 330,000 active; N370S GC spleen homogenate, 4MU-glucoside fluorescence;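 further: potency means the concentration at half of the fitted maximal effect; 0% = full enzyme activity and -100% = no enzyme basal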
# GAA inhib: qHTS Assay for Inhibitors of Human alpha-Glucosidase as a Potential Chaperone Treatment of Pompe Disease | Potency, µM (series often up to 76.9 µM), inactives show top-dose activity change, negative = inhibition, most hits filed as inhibitors | 0.005% of 200,000 active | purified human GAA, 4-MU-alpha-glucoside fluorescence;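 further: potency means the concentration at half of the fitted maximal effect; plate controls were uninhibited enzyme wells for no effect and no-enzyme background for full effect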
#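 Read-out is 4-methylumbelliferone fluorescence (Ex 365/Em 440 nm) after NaOH/glycine stop at pH 10. Enzyme 4 nM, substrate 400 uM, pH 5.0 citrate buffer, 20 min room temperature; AC50 from Hill-equation concentration-response.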
# GAA glycogen: qHTS Assay for Inhibitors and Activators of Human alpha-Glucosidase Cleavage of Glycogen | Lysosomal alpha-glucosidase (Homo sapiens), P10253 | recombinant GAA, glycogen substrate, Amplex Red glucose oxidase fluorescence | Potency, µM (doses to about 76.4 µM), for the others: at the highest dose activity change, negative = inhibition, usual class: inhibitors | 0.38% of 300,000 active | AID 2100, 2009;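 further: potency means the concentration at half of the fitted maximal effect; 0% = full enzyme reaction and -100% = no-enzyme basal signal; the screen sought inhibitors and activators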
#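 Recombinant enzyme (4 nM final) with compounds titrated up to 77 uM and bovine liver glycogen (30 ug) in citrate pH 5.0, 0.01% Tween-20, 37 C 40 min. Released glucose detected by Amplex Red/glucose oxidase (Ex 573/Em 610); AC50 from Hill fits.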
# * = called active by the depositor; ? = inconclusive; · = no result shown; [ ] = another dose, or the depositor's remark. The call rests on the fitted dose curve; in most records, active means well fitted curve in the direction sought with a large enough effect; inconclusive means small, poorly fitted or top-dose-only effect, or another doubt; inactive means no such curve, though single readings can be large; an effect the other way counts as inactive or inconclusive.
SMILES,aGlu spleen mod,GLA inh pH 4.5,aGal spleen mod,N370S GC,GAA inhib,GAA glycogen
CCC(=O)N1C2=C(c3ccccc3[C@@H]1CC(=O)Nc1ccc3ccccc3c1)[C@@H]1C(=O)N(c3ccccc3)C(=O)[C@@H]1[C@H](C)C2,19%[17.4 µM],-21,15%[17.5 µM],-5%[12.8 µM],·,·
Cc1cc(C)cc(N(CC(=O)NC2CCCCCC2)S(=O)(=O)c2c(C)[nH]c(=O)[nH]c2=O)c1,5%,-3,7%,0.71µM*,·,4%
Cc1cc(O)cc(C)c1Cl,-7%,2,-4%,-3%,·,·
CCc1c(C)c(C#N)c2nc3ccccc3n2c1Nc1c(C)n(C)n(-c2ccccc2)c1=O,3%,-6,0%,10%,4%,25µM*
Cc1ccc(C2C3=C(CC(C)(C)CC3=O)N=C3c4ccccc4C(=O)C32)cc1 (configuration not stated),-16%,-14,1%,16µM*,-2%,-22%
Cc1cc(C)cc(N(CC(=O)O)S(=O)(=O)c2c(C)[nH]c(=O)[nH]c2=O)c1,1%,-1,-4%,-17%,2%,13%
CSc1ccc(-c2nc3cnccn3c2Nc2ccc3c(c2)OCO3)cc1,-4%,-26,-4%,-1%,-28%,22µM*
CC1(C)CC(=O)C2=C(C1)NC1=C(C(=O)c3ccccc31)C2c1ccccc1 (configuration not stated),-5%,3,-2%,?,-4%,-21%
Cc1c(C)n(Cc2ccc(Cl)cc2)c2ccc(C(=O)NCCN3CCOCC3)cc12,·,·,·,10µM*,·,·
CCN1c2ccccc2NC2C1C(C(C)=O)C(=O)N2c1ccc(Cl)cc1 (configuration not stated),-21%,-7,0%,-7%,-4%,25µM*
COc1ccc(-n2sc3c(c2=S)-c2cc(OC)ccc2NC3(C)C)cc1,-17%,0,7%,2%,1%,?
CCCc1cc(Nc2c(C)n(C)n(-c3ccccc3)c2=O)n2c(nc3ccccc32)c1C#N,-2%,-18,10%,-7%,?,14µM*
CC1CC=CC2C1C(=O)N(Cc1ccccc1)C2c1ccc(F)c(Br)c1 (configuration not stated),2%,·,12%,7%,·,·
COc1ccc(C(=O)[C@]2(C)C=C(c3ccc(OC)cc3)[C@H](C)C2)cc1,-4%,0,-1%,1%,·,·
O=C(Nc1ccc(Cl)c(Cl)c1)N(CCCN1CCOCC1)Cc1cccs1,4%,-2,6%,13µM*,-5%,4%
CCCc1ccc2oc(C(=O)NCCN3CCCC(C(N)=O)C3)c(C)c2c1 (configuration not stated),·,·,·,-12%,·,-1%[76.3 µM]
Cn1ccc2cc(-c3ccc4ncnc(NCc5cccnc5)c4c3)ccc21,·,·,·,-19%,·,·
COc1cc(CNc2ccc3[nH]c(=O)[nH]c3c2)cc(Br)c1OCC(=O)NC(C)(C)C,-5%,-3,-1%,·,-15%,14µM*
COC(=O)/C=C/c1cc(O)ccc1O,-5%,·,-23%,-3%,·,·
Nc1n[nH]c(-c2ccc(Br)cc2)c1Cl,?,0,0%,-20%,?,13µM*
COc1cc(Cl)ccc1NC(=S)N(CCCN1CCOCC1)Cc1cn(C)c2ccccc12,-11%,-10,-2%,7.1µM*,5%,-8%
COc1cc(O)ccc1-c1nc2cc(C)ccn2c1Nc1ccccc1C,·,·,·,·,·,13µM*
COc1ccc(-n2c(=O)c3c4c(sc3n(Cc3ccc(F)cc3)c2=O)CN(C(C)=O)CC4)c(OC)c1,·,·,·,·,·,56µM*
